From PubChem BioAssay (Tox21)
“And” between values parts separate entries of the source, which are not always exact repeats. Equal entries are not always repeated. Results filed as inconclusive are left out. A number with no mark means an inactive call. The source made the active and inactive calls. Calls come from the whole dose curve; as a rule, active = well fitted cell-killing curve with a large enough effect in the repeat runs; inconclusive = weak or mixed curves; inactive = flat fitted curve, though single readings scatter.

experiment: qHTS assay to identify small molecule antagonists of the estrogen receptor beta (ER-beta) signaling pathway - cell viability counter screen (AID 1259382); conditions: ER-beta-UAS-bla HEK293T viability, CellTiter-Glo luminescence, 16 h; series mostly up to 92.4 µM; activity change, negative = cytotoxicity: at the top concentration; note: nearly all actives have a fitted effect of over 55% in size
Text: U.S. Tox21 Program National Center for Advancing Translational Sciences [NCATS] NIH Chemical Genomics Center [NCGC] U.S. Environmental Protection Agency [EPA] National Institutes of Environmental Health Sciences [NIEHS] National Toxicology Program [NTP] U.S. Food and Drug Administration [FDA] Tox21 Assay Overview: Estrogen receptor (ER), a nuclear hormone receptor, plays an important role in development, metabolic homeostasis and reproduction. Two subtypes of ER, ER-alpha and ER-beta, have similar expression patterns with some uniqueness in both types. Endocrine disrupting chemicals (EDCs) and their interactions with steroid hormone receptors like ER causes disruption of normal endocrine function. To identify the compounds that inhibit ER signaling, an ER-beta-UAS-bla GripTite cell line (Life Technologies, Madison, WI, USA) containing a beta-lactamase reporter gene under the control of an UAS response element was used to screen Tox21 10K compound library. The cytotoxicity of the Tox21 compound library against the ER-beta-bla cell line was tested in parallel by measuring the cell viability using CellTiter-Glo assay in the same wells.
Tox21 Assay Protocol Summary: ER-beta-UAS-bla HEK293T cells were dispensed at 2,000 cells/4 uL of assay medium containing 2% charcoal stripped FBS per well into black wall/clear-bottom 1536-well plates using a Multidrop Combi (ThermoFisher Scientific, Waltham, MA) dispenser. After the assay plates were incubated at a 37C and 5% CO2 for 6 hr, 23 nL of compounds dissolved in DMSO, positive controls or DMSO only was transferred to the assay plate by a Pintool station (Kalypsys, San Diego, CA), followed by addition of 1 uL (1nM as final concentration) of 17-beta-estradiol (E2) in assay medium using a Flying Reagent Dispenser (FRD, Aurora Discovery, San Diego, CA). The plates were incubated at 37C and 5% CO2 for 16 hr. Then 1 uL of LiveBLAzer B/G FRET substrate was added using a Flying Reagent Dispenser, the plates were incubated at room temperature for 2 hours, and fluorescence intensity was measured by an Envision plate reader (PerkinElmer, Shelton, CT). For cell viability readout that measures cytotoxicity, 4 uL/well of CellTiter-Glo reagent was added into the assay plates using a FRD. After 30 min incubation at room temperature, the luminescence intensity in the plates was measured using a ViewLux (PerkinElmer) plate reader.
% is set by controls: 0 for no effect and ±100 for the full control effect; potency is the fitted concentration of half-maximal effect.

Compound | activity change, negative = cytotoxicity | Potency
Oc1cccc(Cl)c1 | 2.04% | 
Clc1ccc2ccccc2c1 | -9.25% | 
CC(C)c1ccc(NC(=O)N(C)C)cc1 | -0.583% | 
O=C(O)C(Cl)(Cl)Br | -1.39% | 
O=C(Cl)OCCOCCOC(=O)Cl | -0.101% | 
CN(C)N | -2.47% | 
C[C@]12C=CC3=C4CCC(=O)C=C4CC[C@H]3[C@@H]1CC[C@@H]2O | -10.1% | 
CCCCC(CC)CO[N+](=O)[O-] (stereo not given) | 5.68% | 
CC(C)c1ccc(OP(=O)(Oc2ccc(C(C)C)cc2)Oc2ccc(C(C)C)cc2)cc1 |  | 27.5 µM (active) and 30.6 µM (active)
CCCCCCCCCCCCCCCl | -1.44% | 
COc1ccc(C(=O)c2c(C)n(CCN3CCOCC3)c3ccccc23)cc1 | -0.121% [at 42.5 µM] | 
CC(O)CN1CCN(CC(=O)[O-])CCN(CC(=O)[O-])CCN(CC(=O)[O-])CC1.[Gd+3] (stereo not given) | -0.693% [at 42.5 µM] | 
CC(CC(C(N)=O)(c1ccccc1)c1ccccc1)N(C)C (stereo not given) | 6.24% [at 42.5 µM] | 
CCCC1CCCCN1 (stereo not given) | 9.71% [at 42.5 µM] | 
CC(C)(C)NCC(O)c1cc(Cl)c(N)c(C(F)(F)F)c1 (stereo not given) | 3.78% [at 42.5 µM] | 
FC(F)OC(F)(F)C(F)Cl (stereo not given) | 15.9% | 
CN(C)C(=O)Nc1cccc(OC(=O)NC(C)(C)C)c1 | 0.262% | 
O=C1c2ccccc2C(=O)N1SC(Cl)(Cl)Cl |  | inactive
O=C(O)c1ccc(=O)[nH]c1 | 8.68% [at 42.5 µM] | 
C=CCc1ccccc1O | 4.17% | 

Compound | activity change, negative = cytotoxicity | Potency
NP(N)(=O)NC(=O)c1ccc(F)cc1 | -3.26% [at 42.5 µM] | 
CC(C)(C)N(NC(=O)c1ccc(Cl)cc1)C(=O)c1ccccc1 | -24.1% | 
CCCC[N+]1(C)[C@@H]2CC(OC(=O)[C@H](CO)c3ccccc3)C[C@H]1[C@@H]1O[C@@H]12 (stereo not given in full) | 5.92% [at 42.5 µM] | 
O=CC=O | -3.41% | 
C[C@]12CC[C@H]3[C@@H](CCC4=CC(=O)CC[C@@H]43)[C@@H]1CC[C@@H]2OC(=O)CCc1ccccc1 | 3.09% [at 42.5 µM] | 
C=CC(=O)OCC | 2.6% | 
CCCCC(CC)COC(=O)c1c(Br)c(Br)c(Br)c(Br)c1C(=O)OCC(CC)CCCC (stereo not given) | 2.88% [at 42.5 µM] | 
O=C(O)C(O)C(O)C(=O)O (stereo not given) | 4.96% | 
C[N+]1(CCF)[C@@H]2CC[C@H]1CC(OC(=O)C(O)(c1ccccc1)c1ccccc1)C2 (stereo not given in full) | 0.34% [at 42.5 µM] | 
OCCSSCCO | -5.09% | 
Cc1ccc2c(C)cccc2c1 | 8.48% | 
C=CCOC(=O)C(C)(C)OC(=O)c1cc(-n2c(=O)cc(C(F)(F)F)n(C)c2=O)ccc1Cl | -15.8% | 
N#CC(C#N)=Cc1ccc(O)c(O)c1 | 0.69% [at 42.5 µM] | 
C#C[C@]1(O)CC[C@H]2[C@@H]3CCC4=CC(=O)CCC4=C3C=C[C@@]21CC | 17.1% [at 42.5 µM] | 
COC(=O)Cc1ccccc1 | 1.34% | 
CC(C)(c1ccccc1)c1cc(-n2nc3ccccc3n2)c(O)c(C(C)(C)c2ccccc2)c1 | -0.131% [at 42.5 µM] | 
CC(=O)OC(c1ccccc1)C(Cl)(Cl)Cl (stereo not given) | -4.21% | 
O=C(NCNC(=O)NC1C(=O)NC(=O)N1CO)NC1C(=O)NC(=O)N1CO (stereo not given) | 0.526% | 
C#CC(O)(C=CCl)CC (stereo not given) | 2.45% [at 42.5 µM] | 
O=C(Cc1ccccc1)c1ccccc1 | 1.6% | 
